Experimental data: PubChem BioAssay (Tox21)
Records with an inconclusive call do not appear. Calls of active or inactive are those of the source. Unless noted, the call rests on the fitted dose curve; in most records, active means well fitted curve in the direction sought with a large enough effect in the repeat runs; inconclusive means weak or mixed curves; inactive means no such curve, though single readings can be large; an effect the other way counts as inactive or inconclusive.

What was measured:
[1] = qHTS RealTime-Glo MT Cell Viability Assay in HEK293 cells - 0 hour (AID 1224880); further: top concentration of the series differs between compounds; nearly all actives have a fitted effect of over 45% in size
In short: (§1)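 Viable HEK293 cells reduce a cell-permeant prosubstrate; the product diffuses out and is consumed by NanoLuc in the medium to give light. Compounds went in after a 5 h incubation and plates were read over the treatment course.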

[2] = A CellTox Green Cytotoxicity Assay to monitor cytotoxicity in HEK293 cells - 32 hour (AID 1224881); further: nearly all actives have a fitted effect of over 40% in size
In short: (§2)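 Fluorescence intensity, read at 0, 8, 16, 24, 32 and 40 h of compound treatment, reflected dye binding to DNA of dead HEK293 cells; compounds (23 nL, DMSO) were added 5 h after plating cells with reagent.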

[3] = A CellTox Green Cytotoxicity Assay to monitor cytotoxicity in HepG2 cells - 0 hour (AID 1224882); further: nearly all actives have a fitted effect of over 35% in size
In short: (§3)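 Using 1536-well format, dye-containing HepG2 suspension was seeded, allowed 5 h at 37 C/5% CO2, dosed by pintool with compounds, positive and negative controls, and imaged for fluorescence across 40 h.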

[4] = A CellTox Green Cytotoxicity Assay to monitor cytotoxicity in HepG2 cells - 32 hour (AID 1224883); further: nearly all actives have a fitted effect of over 50% in size
In short: as §3

[5] = A CellTox Green Cytotoxicity Assay to monitor cytotoxicity in HEK293 cells - 8 hour (AID 1224884); further: nearly all actives have a fitted effect of over 35% in size
In short: as §2

[6] = qHTS RealTime-Glo MT Cell Viability Assay in HepG2 cells - 16 hour (AID 1224885); further: nearly all actives have a fitted effect of over 50% in size
In short: (§4)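 Viability was tracked continuously by NanoLuc luminescence from prosubstrate reduced by living HepG2 cells, at successive time points over 40 h of compound exposure. Cells with reagent were preincubated 5 h at 37 °C before compound addition.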

[7] = qHTS RealTime-Glo MT Cell Viability Assay in HEK293 cells - 24 hour (AID 1224886); further: top concentration of the series differs between compounds; nearly all actives have a fitted effect of over 50% in size
In short: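 Viability tracked continuously by luminescence as live cells reduce a prosubstrate for NanoLuc; HEK293 cells preincubated 5 h, compound-treated at 37 C, and read at 0, 8, 16, 24, 32 and 40 h.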

[8] = qHTS RealTime-Glo MT Cell Viability Assay in HEK293 cells - 8 hour (AID 1224887); further: top concentration of the series differs between compounds; nearly all actives have a fitted effect of over 50% in size
In short: as §1

[9] = qHTS RealTime-Glo MT Cell Viability Assay in HepG2 cells - 0 hour (AID 1224889); further: nearly all actives have a fitted effect of over 50% in size
In short: as §4

[10] = A CellTox Green Cytotoxicity Assay to monitor cytotoxicity in HepG2 cells - 8 hour (AID 1224890); further: nearly all actives have a fitted effect of over 45% in size
In short: as §3

[11] = qHTS assay to identify small molecule antagonists of the estrogen receptor alpha (ER-alpha) signaling pathway using the BG1 cell line in the presence of 0.1 nM 17-beta-estradiol - cell viability counter screen (AID 1259241); further: nearly all actives have a fitted effect of over 40% in size
In short: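 Viability in VM7Luc4E2 cells after 22 hr compound exposure under 0.1 nM 17beta-estradiol stimulation, by CellTiter-Fluor.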

[12] = qHTS assay to identify small molecule HDAC inhibitors (AID 1259364);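 further: wild-type HCT-116 cells with endogenous class I/II HDAC activity; top concentration of the series differs between compounds; nearly all actives have a fitted effect of over 45% in size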
In short: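 Read-out: luminescence of HDAC-Glo I/II reagent, 30 min RT, reflecting class I/II deacetylase activity in whole HCT-116 cells pre-exposed 2 h to DMSO-dissolved compounds.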

[13] = qHTS assay to identify small molecule HDAC inhibitors - cell viability counter screen (AID 1259365)
In short: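 Cytotoxicity was gauged in wild-type HCT-116 cells after a brief 2hr treatment with DMSO-dissolved compounds at 37C and 5% CO2, using CellTiter-Glo luminescence developed for 30min at room temperature.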

[14] = qHTS assay to identify small molecule agonists of the sonic hedgehog signaling (Shh) pathway - cell viability counter screen (AID 1259366); further: nearly all actives have a fitted effect of over 50% in size
In short: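 Stable Gli1-Luc NIH/3T3 clone, 2,000 cells/well. Compound exposure 24hr at 37C. Read-out: CellTiter-Fluor fluorescence.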

[15] = qHTS assay to identify small molecule antagonists of the sonic hedgehog signaling (Shh) pathway - cell viability counter screen (AID 1259367); further: nearly all actives have a fitted effect of over 55% in size
In short: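 After a 4 hr settling period, 3T3 Gli1-Luc cells were treated with DMSO-dissolved chemicals and conditioned medium, kept 24 hr at 37C in 5% CO2, and assayed for viability by CellTiter-Fluor fluorescence following 1 hr reagent incubation.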

[16] = qHTS assay to identify small molecule phospholipidosis (PLD) inducers (AID 1259344; active means well fitted curve in the direction sought with a large enough effect; an effect the other way counts as inactive or inconclusive)
In short: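 HepG2 cells grown on collagen I take up LipidTOX Red while exposed to compound for 24 h; after fixation they are imaged at 20x and pit metrics are extracted.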

[17] = A CellTox Green Cytotoxicity Assay to monitor cytotoxicity in HEK293 cells - 16 hour (AID 1224888); further: nearly all actives have a fitted effect of over 35% in size
In short: as §2

[18] = qHTS assay to identify small molecule antagonists of the androgen receptor (AR) signaling pathway using the MDA cell line in the presence of 0.5 nM R1881 - cell viability counter screen (AID 1259242); further: nearly all actives have a fitted effect of over 45% in size
In short: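 Viability of MDA-kb2 cells was multiplexed with the luciferase AR readout; after 16 hr with compounds and R1881 at 0.5 nM final, CellTiter-Fluor fluorescence was recorded.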

[19] = biological target: Estrogen receptor (Homo sapiens) (UniProt P03372); assay: qHTS assay to identify small molecule antagonists of the estrogen receptor alpha (ER-alpha) signaling pathway using the BG1 cell line in the presence of 0.1 nM 17-beta-estradiol (AID 1259244); further: nearly all actives have a fitted effect of over 50% in size
In short: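 Estradiol at 0.1 nM (final) stimulates the endogenous ER-alpha of VM7Luc4E2 cells carrying an ERE-driven luciferase; compounds are co-incubated 22 h at 37C and luciferase output quantified by luminescence.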

[20] = biological target: Androgen receptor (Homo sapiens) (UniProt P10275); assay: qHTS assay to identify small molecule antagonists of the androgen receptor (AR) signaling pathway using the MDA cell line in the presence of 0.5 nM R1881 (AID 1259243); further: nearly all actives have a fitted effect of over 50% in size
In short: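 Reporter cells cultured without CO2 receive test chemicals, then 0.5 nM R1881 final; after 16 hr at 37C, ONE-Glo is added and light output recorded.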
On the % scale 0 is the no-effect control and ±100 the full control effect.

Estrogen receptor (Homo sapiens), sequence (P03372 whole entry, looked up): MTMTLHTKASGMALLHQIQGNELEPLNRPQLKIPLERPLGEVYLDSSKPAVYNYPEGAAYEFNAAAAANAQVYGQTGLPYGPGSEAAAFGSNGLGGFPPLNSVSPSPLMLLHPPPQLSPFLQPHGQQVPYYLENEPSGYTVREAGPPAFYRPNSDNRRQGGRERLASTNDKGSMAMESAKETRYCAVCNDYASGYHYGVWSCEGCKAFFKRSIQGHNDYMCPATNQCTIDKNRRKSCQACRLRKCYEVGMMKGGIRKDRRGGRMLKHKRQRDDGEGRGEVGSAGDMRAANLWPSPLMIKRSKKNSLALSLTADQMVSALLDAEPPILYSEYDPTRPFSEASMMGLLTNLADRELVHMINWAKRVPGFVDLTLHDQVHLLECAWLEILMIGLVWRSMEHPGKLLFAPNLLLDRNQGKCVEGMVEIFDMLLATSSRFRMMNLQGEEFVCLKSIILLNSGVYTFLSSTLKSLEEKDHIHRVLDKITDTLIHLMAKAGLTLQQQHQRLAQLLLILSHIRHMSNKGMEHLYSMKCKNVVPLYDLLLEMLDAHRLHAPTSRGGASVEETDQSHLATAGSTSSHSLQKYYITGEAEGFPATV
Androgen receptor (Homo sapiens), sequence (P10275 whole entry, looked up): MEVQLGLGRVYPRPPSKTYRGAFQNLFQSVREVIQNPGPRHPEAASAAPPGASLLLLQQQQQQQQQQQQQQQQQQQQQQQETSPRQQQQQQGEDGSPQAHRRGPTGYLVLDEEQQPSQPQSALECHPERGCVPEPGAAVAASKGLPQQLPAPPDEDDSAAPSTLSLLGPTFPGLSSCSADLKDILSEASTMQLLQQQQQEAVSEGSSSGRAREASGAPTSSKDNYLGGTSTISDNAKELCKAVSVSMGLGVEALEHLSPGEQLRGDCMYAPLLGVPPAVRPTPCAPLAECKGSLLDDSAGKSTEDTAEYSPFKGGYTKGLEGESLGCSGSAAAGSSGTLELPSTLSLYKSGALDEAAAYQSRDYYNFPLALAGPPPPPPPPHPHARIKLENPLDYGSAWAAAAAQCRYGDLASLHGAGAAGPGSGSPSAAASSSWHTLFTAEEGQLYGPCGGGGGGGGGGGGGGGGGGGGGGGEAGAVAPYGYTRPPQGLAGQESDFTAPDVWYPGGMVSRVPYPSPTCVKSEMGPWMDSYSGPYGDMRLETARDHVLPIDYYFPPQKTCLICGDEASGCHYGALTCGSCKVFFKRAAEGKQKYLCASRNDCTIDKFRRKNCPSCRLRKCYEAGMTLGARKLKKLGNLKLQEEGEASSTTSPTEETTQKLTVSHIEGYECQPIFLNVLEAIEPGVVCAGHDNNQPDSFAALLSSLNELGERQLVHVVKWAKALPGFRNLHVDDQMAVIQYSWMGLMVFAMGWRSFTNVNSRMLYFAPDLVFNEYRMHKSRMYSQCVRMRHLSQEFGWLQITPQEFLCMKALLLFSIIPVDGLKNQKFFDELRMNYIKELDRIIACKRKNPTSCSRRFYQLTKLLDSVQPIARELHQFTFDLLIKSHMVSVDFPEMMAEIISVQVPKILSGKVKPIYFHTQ

CC/C=C/CCO
inactive: Potency [1] | Potency [2] | Potency [3] | Potency [4] | Potency [5] | outcome [6] | Potency [7] | Potency [8] | Potency [9] | Potency [10] | Potency [11] | Potency [12] | outcome [13] | Potency [14] | Potency [15]

CC(COc1ccccc1)NC(C)C(O)c1ccc(O)cc1 (centres undefined)
inactive: Potency [1] | Potency [2] | Potency [3] | Potency [4] | Potency [5] | outcome [6] | Potency [7] | Potency [8] | Potency [9] | Potency [10] | Potency [11] | Potency [16] | Potency [12] | outcome [13] | Potency [14] | Potency [15]

S=c1[nH][nH]c(=S)s1
inactive: Potency [1] | Potency [2] | Potency [3] | Potency [4] | Potency [5] | outcome [6] | Potency [8] | Potency [17] | Potency [9] | Potency [10] | Potency [11] | Potency [18] | Potency [12] | outcome [13] | Potency [14]

Cc1ccc2ccccc2c1[N+](=O)[O-]
inactive: Potency [1] | Potency [2] | Potency [3] | Potency [4] | Potency [5] | Potency [7] | Potency [8] | Potency [17] | Potency [9] | Potency [10] | Potency [11] | Potency [18] | Potency [19] | Potency [12] | outcome [13] | Potency [14] | Potency [15]

CCC[Si](OC)(OC)OC
inactive: Potency [1] | Potency [2] | Potency [3] | Potency [4] | Potency [5] | Potency [7] | Potency [8] | Potency [17] | Potency [9] | Potency [10] | Potency [11] | Potency [20] | Potency [19] | Potency [14] | Potency [15]

CC(CC(C#N)(c1ccccc1)C(C)C)N(C)C (centres undefined)
inactive: Potency [1] | Potency [2] | Potency [3] | Potency [4] | Potency [5] | Potency [7] | Potency [8] | Potency [17] | Potency [9] | Potency [10] | Potency [11] | Potency [20] | Potency [19] | Potency [12] | outcome [13] | Potency [14] | Potency [15]

O=C(O)c1ccc2c(c1)nc(C(=O)NC1CCN(C3CC3)CC1)n2Cc1cc(-c2ccc(Cl)s2)on1
inactive: activity change, negative = cytotoxicity [1] -5.93% [at 15.8 µM] | cytotoxicity increase [2] 1.64% [at 15.8 µM] | cytotoxicity [3] -4.38% [at 15.8 µM] | cytotoxicity increase [4] -6.61% [at 15.8 µM] | cytotoxicity increase [5] -5.24% [at 15.8 µM] | activity change, negative = cytotoxicity [7] 0.501% [at 15.8 µM] | activity change, negative = cytotoxicity [8] 8.44% [at 15.8 µM] | activity change [17] 0.74% [at 15.8 µM, hits give high values] | activity change, negative = cytotoxicity [9] -12.8% [at 15.8 µM] | cytotoxicity increase [10] 1.82% [at 15.8 µM] | activity change, negative = cytotoxicity [11] 3.2% [at 19 µM] | viability change, negative = cytotoxic [18] 1.29% [at 19 µM] | activity change, negative = inhibition [19] -4.46% [at 19 µM] | activity change, negative = inhibition [12] -4.76% [at 19 µM] | activity change, negative = cytotoxicity [13] 0.77% [at 19 µM] | viability change, negative = cytotoxic [14] 1.29% [at 19 µM] | viability change, negative = cytotoxic [15] 0.451% [at 19 µM]

NC(=O)c1cc[n+](CC2=C(C(=O)[O-])N3C(=O)[C@@H](NC(=O)Cc4cccs4)[C@H]3SC2)cc1
inactive: Potency [1] | Potency [2] | Potency [3] | Potency [4] | Potency [5] | Potency [7] | Potency [8] | Potency [9] | Potency [10] | Potency [11] | Potency [18] | Potency [19] | Potency [16] | Potency [12] | outcome [13] | Potency [14] | Potency [15]
